# A selection: hits, their analogues and other compounds. The true share with any hit is near 17%.
# S2 tox = Viability Counterscreen for Primary qHTS for Inhibitors of ATXN expression. S2 cells (HEK-293 line with an ATXN2-luciferase reporter) viability, CellTiter-Fluor protease fluorescence, 24 h. AID 651635, 2014. Potency, µM (highest dose often 56.7 µM), hits mostly cytotoxic. actives 0.49% (n = 400,000); further: nearly all actives have a fitted effect of over 40% in size
# HepG2 viability = qHTS for Inhibitors of TGF-b: Cytotox Counterscreen; HepG2 CAGA-GFP viability, ATP luminescence, 18 h; Potency, µM (titrated, usually from 46.1 µM), inactives show at the highest dose activity change, negative = cytotoxicity, actives largely listed as cytotoxic; actives 0.76% (n = 410,000)
#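 CellTiter-Glo luminescence gave cytotoxicity after 18 hours at 37 degrees C. The cells were HepG2 CAGA-GFP in 1% FBS DMEM, stimulated with 500 pg/mL TGF-beta after compound addition. %Activity was normalised to no-cell wells (complete cell-killing) and DMSO (no toxicity), and curves were fitted and classified.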
# TDP1 cell CPT = qHTS for Inhibitors of human tyrosyl-DNA phosphodiesterase 1 (TDP1): qHTS in cells in presence of CPT; chicken DT40 Tdp1-/-;hTDP1 cells + 20 nM CPT, ATP luminescence, 48 h; Potency, µM (doses to about 46.2 µM), for inactives: at the top dose activity change, negative = growth inhibition, hits mostly inhibitors; actives 12% (n = 420,000); further: on the % scale 0 is the no-effect control and ±100 the full control effect; nearly all actives have a fitted effect of over 55% in size
#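 Chicken DT40 Tdp1-/- cells stably complemented with human TDP1 were seeded at 400 cells/well in medium containing 20 nM camptothecin, exposed to pin-transferred compounds, and grown at 37 °C for at least 48 hr. Viability was read as ATP luminescence.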
# ATXN2 expr inh = Primary qHTS for Inhibitors of ATXN expression | actives 0.72% (n = 360,000) | AID 1745845, 2022 | HEK-293 ATXN2-luciferase reporter, luminescence, 24 h | Potency, µM (doses to about 57 µM), for inactives: at the top dose activity change, negative = inhibition, most hits filed as inhibitors; further: on the % scale 0 is the no-effect control and ±100 the full control effect; nearly all actives have a fitted effect of over 55% in size
#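 qHTS (up to 57 uM final) was run with 24 h compound exposure of reporter cells at 37 °C. Each well was multiplexed: SteadyGlo luminescence measured ATXN2-luciferase expression after a fluorogenic Gly-Phe-AFC viability readout (25 uM final).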
# TDP1 cell noCPT = qHTS for Inhibitors of human tyrosyl-DNA phosphodiesterase 1 (TDP1): qHTS in cells in absence of CPT. DT40 Tdp1-/- hTDP1 cells, no CPT, ATP luminescence, 48 h. Potency, µM (top dose mostly 46.2 µM), for inactives: top-dose activity change, negative = growth inhibition, most hits filed as inhibitors. actives 15% (n = 420,000); further: on the % scale 0 is the no-effect control and ±100 the full control effect; nearly all actives have a fitted effect of over 55% in size
#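 DT40 Tdp1-/-;hTDP1 cells, no CPT (DMSO vehicle only), 400 cells/well; compounds pin-transferred; ≥48 hr, 37 °C; CellTiter-Glo 30 min RT dark, luminescence read.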
# TGFb inhibitor = qHTS for Inhibitors of TGF-b. HepG2 CAGA-GFP TGF-b/SMAD3 reporter, GFP fluorescence, 18 h; TGF-beta stimulated, 500 pg/mL final. Potency, µM (titrated, usually from 46.1 µM), for inactives: at the top dose activity, negative = inhibition, most hits filed as inhibitors. actives 1.2% (n = 410,000). AID 588855, 2011; further: on the % scale 0 is the no-effect control and ±100 the full control effect; nearly all actives have a fitted effect of over 65% in size
#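 Inhibition was scored as loss of TGF-beta-induced (500 pg/mL final, 18 hours, 37 degrees C) GFP in HEPG2 cells carrying a CAGA-GFP reporter, in DMEM with 1% FBS. Well GFP was summed per cell; Activity was normalised to unstimulated and stimulated DMSO wells, then concentration-response fitting.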
# Numbers without * were called inactive; i = inactive; ? = inconclusive; · = no result given; [ ] = dose if it differs, or a comment. The call rests on the fitted dose curve; in most records, active means well fitted curve in the direction sought with a large enough effect; inconclusive means small, poorly fitted or top-dose-only effect, or another doubt; inactive means no such curve, though single readings can be large; an effect the other way counts as inactive or inconclusive. Potency means the concentration at half of the fitted maximal effect.
SMILES,S2 tox,HepG2 viability,TDP1 cell CPT,ATXN2 expr inh,TDP1 cell noCPT,TGFb inhibitor
Cn1c(-c2ccccc2)c(/C=N/NC(=O)c2cccnc2)c2ccccc21,i,8%,-19%,60%,23µM*,-4%
COC(=O)CSC(=S)N1C(C)CCCC1C (stereo not drawn),i,-15%,6%,-12%,15%,-14%
CC(C)(C)c1ccc(C(=O)N2CCC(c3nc4ccccc4o3)CC2)cc1,·,-25%,21µM*,·,15µM*,?
CCOc1cccc(-c2cc(C(=O)N/N=C/c3ccc(OC)c(CN4CCOCC4)c3)c3ccccc3n2)c1,i,-45%,18µM*,-7%,16µM*,0%
COc1ccc(-c2cc3ccc(O)c(CN4CCCC(C)C4)c3oc2=O)cc1OC (stereo not drawn),·,-26%,·,6%,·,6%
Cc1ccc(-n2nc3c(N4CCC(C(=O)N5CCCCC5)CC4)nnc(C)c3c2C)cc1,i,-19%,?,-19%,23µM*,?
Cc1c[nH]c(=O)c([N+](=O)[O-])c1,i,-3%,-5%,·,2%,-6%
CC1CCC(NC(=O)CCS(=O)(=O)c2ccc3c(c2)NC(=O)CS3)CC1 (stereo not drawn),i,1%,-15%,3%,10%,4%
C[C@@H]1[C@H](c2ccccc2)OCCS(=O)(=O)N1Cc1cccc(Cl)c1,·,-2%,?,·,13µM*,?
CCn1c(SCC(=O)N2CCOCC2)nc2sc3c(c2c1=O)CCCC3,?,-4%,?,-22%,18µM*,17%
CCN(c1ccccc1)S(=O)(=O)c1ccc(Cl)c(NC(=O)CN(C)C2CCN(C)CC2)c1,i,-43%,?,-18%,16µM*,1%
O=C(COc1ccc([N+](=O)[O-])cc1)Nc1ccc2c(c1)nc1n2CCOC1,i,-2%,?,-10%,?,-6%
COc1ccc(C(=O)N2CCC3(CCCN(c4ncccn4)C3)CC2)cc1,·,·,2%,·,?,·
CN(C)CCN(C(=O)c1ccc2ccccc2c1)c1nc2c(F)cccc2s1,i,0%,-26%,2%,5%,-5%
C[C@H](CO)N1C[C@H](C)[C@@H](CN(C)Cc2ccc(Cl)c(Cl)c2)Oc2c(NC(=O)CCC(F)(F)F)cccc2C1=O,?,-92%,18µM*,?,12µM*,13µM*
O=C(NC1CC2CCCC(C1)N2C(=O)Nc1ccccc1F)C1CC1 (stereo not drawn),i,1%,-29%,12%,?,-14%
CC(CC(=O)N(CCC1=CCCCC1)c1c(N)n(Cc2ccccc2)c(=O)[nH]c1=O)c1ccccc1 (stereo not drawn),i,-40%,26µM*,?,16µM*,-10%
CC(C)(C)c1ccc(OCC(=O)N(c2ccccn2)C2CCCCC2)cc1,i,-2%,?,-26%,15µM*,7%
COc1ccccc1NC(=O)Cn1c([N+](=O)[O-])cnc1C,i,1%,3%,3%,-7%,12%
Cc1ccc(Cl)cc1NC(=O)C(Cc1ccccc1)N1C(=O)C2C3CCC(C3)C2C1=O (stereo not drawn),i,-25%,?,-5%,15µM*,-10%
CC(C)c1ccc(NC(=O)N2CCc3nc(NCc4cccc(Oc5ccccc5)c4)ncc3C2)cc1,i,-16%,?,-32%,16µM*,-18%
CCc1nc2ccc(C(=O)NCc3ccc(OC)cc3)cn2c1N(C)CCC(C)C,i,13%,?,-13%,23µM*,-3%
Cc1ccc(C)c(Nc2nc3c(S(=O)(=O)c4ccc(Br)cc4)nnn3c3ccsc23)c1,·,-4%,18µM*,·,21µM*,?
CC(Sc1nc2sc3c(c2c(=O)n1-c1ccccc1)CCCC3)C(=O)O (stereo not drawn),i,9%,-18%,2%,9%,-14%
Cn1c(N)c(C(=O)COC(=O)c2cc(S(=O)(=O)N3CCOCC3)ccc2F)c(=O)n(C)c1=O,?,3%,5%,?,5%,10%
SMILES,S2 tox,HepG2 viability,TDP1 cell CPT,ATXN2 expr inh,TDP1 cell noCPT,TGFb inhibitor
CCCSc1nnc(CNC(=O)C23CC4CC(CC(C4)C2)C3)n1Cc1ccccc1,i,-9%,16µM*,15%,?,?
CCCN(CCC)c1nc(-c2ccccn2)nc2ccccc12,?,-54%,1.3µM*,?,3.3µM*,?
CCOC(=O)[C@H]1[C@H]2COc3ccc(C)cc3[C@@H]2N2C(=O)c3cc(Cl)ccc3NC(=O)[C@@]12C,i,-25%,?,-13%,?,?
Cc1ccc(-c2[nH]c3c(c2-c2c(-n4cccc4)n(C)c(=O)[nH]c2=O)c(=O)[nH]c(=O)n3C)cc1,·,0%,3%,·,-22%,1%
O=C(NCCc1cccc(F)c1)C1CCC(=O)N(CCCc2ccccc2)C1 (stereo not drawn),?,4%,18µM*,-6%,?,16%
C[C@]12c3[nH]c4ccc(Cl)cc4c3CCN1C(=O)[C@@H](CC(=O)NCCCn1ccnc1)C[C@@H]2C(=O)N1CCCCC1,i,-11%,?,5%,?,-26%
C/C(=N\n1c(C)nc2ccccc2c1=O)c1ccc(N)cc1,i,-3%,?,-25%,18µM*,-20%
COc1cc(OC)c(OC)cc1CNCc1ccc2c(c1)OCO2,i,-38%,-7%,·,?,10%
COc1ccccc1CNC(=O)c1ccc(CS(=O)Cc2cccc(Cl)c2)o1 (stereo not drawn),i,-8%,?,·,?,-2%
Cc1ccc(NS(=O)(=O)c2ccc(Cl)c(NC(=S)NC(=O)C3CCCCC3)c2)cc1Cl,?,11µM*,23µM*,?,?,?
O=c1c2oc3ccccc3c2n(Cc2cccc(Cl)c2)c(=O)n1Cc1ccco1,i,-55%,16µM*,-20%,16µM*,-12%
COc1ccc(C(=O)c2sc3nc(-c4ccc(C)cc4)cc(C(F)(F)F)c3c2N)cc1,·,-1%,-29%,·,-20%,57%
CC(C)(C)c1ccc(C(=O)OCC(=O)Nc2cccc(S(=O)(=O)NC3=NCCC3)c2)cc1,i,-43%,-15%,·,?,-22%
FC(F)(F)c1cccc(-c2nn[nH]n2)c1,i,4%,0%,4%,-13%,-4%
COc1ccc(-c2sc3cc(OC)c(OC)cc3c2-c2ccc(O)cc2)cc1,?,-100%,?,?,?,?
CC(C)(C)OC(=O)NCc1ccc(NC(=O)c2nc[nH]c2C(=O)NCCN(CCNC(=O)c2[nH]cnc2C(=O)Nc2ccc(CNC(=O)OC(C)(C)C)cc2)CCNC(=O)c2[nH]cnc2C(=O)Nc2ccc(CNC(=O)OC(C)(C)C)cc2)cc1,i,-13%,?,6%,-19%,1%
O=S(=O)(Nc1nc2ccccc2nc1Nc1ccc2c(c1)OCO2)c1ccc(F)cc1,i,22%,18µM*,10%,13µM*,0%
COc1ccc(C(=O)NNC(=O)C(=O)NCc2ccccc2)cc1,i,-34%,-26%,-5%,?,-8%

# Source: PubChem BioAssay (National Center for Advancing Translational Sciences (NCATS))
